# Test results from PubChem BioAssay (EPA / NIEHS).
# “And” between values parts separate entries of the source, which are not always exact repeats. Identical values can stand only once. Records with an inconclusive call do not appear. The source made the active and inactive calls. The calls were made as follows, unless noted: active = hit-call score of the fitted dose curve at least 0.9, where 1 is the maximum; inconclusive = response in the unintended direction; inactive = score below 0.9.
# Experiments:
# [1] = biological target: Tyrosine-protein phosphatase non-receptor type 11 (Homo sapiens) (UniProt Q06124); experiment: NVS_ENZ_hPTPN11: NovaScreen (NVS) Enzymatic Assay for human Protein Tyrosine Phosphatase Non-receptor Type 11 (PTPN11) (AID 2283202)
# Tyrosine-protein phosphatase non-receptor type 11 (Homo sapiens), sequence (Q06124 whole entry, looked up): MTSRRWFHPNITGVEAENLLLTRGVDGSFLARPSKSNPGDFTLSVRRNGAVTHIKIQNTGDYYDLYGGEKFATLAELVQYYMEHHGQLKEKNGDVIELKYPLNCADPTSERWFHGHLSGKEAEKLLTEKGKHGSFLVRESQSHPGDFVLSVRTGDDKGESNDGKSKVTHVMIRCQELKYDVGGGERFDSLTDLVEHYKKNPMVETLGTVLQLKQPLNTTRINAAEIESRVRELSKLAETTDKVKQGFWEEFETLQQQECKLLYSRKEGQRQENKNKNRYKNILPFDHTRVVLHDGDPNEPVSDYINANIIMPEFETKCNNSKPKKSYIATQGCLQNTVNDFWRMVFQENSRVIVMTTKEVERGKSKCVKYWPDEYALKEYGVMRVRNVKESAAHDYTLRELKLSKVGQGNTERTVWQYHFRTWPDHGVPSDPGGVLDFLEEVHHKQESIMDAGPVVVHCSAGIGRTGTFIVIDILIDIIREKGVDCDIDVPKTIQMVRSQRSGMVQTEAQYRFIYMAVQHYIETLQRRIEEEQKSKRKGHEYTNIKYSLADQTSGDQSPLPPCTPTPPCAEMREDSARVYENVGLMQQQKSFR
# Summary of the method: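 Recombinant human PTPN11 activity on a fluorescent substrate, with substrate/product separated by electrophoretic mobility shift; read 0.5 h after dosing, loss of signal vs DMSO. Duplicate 25 uM screen, then concentration-response up to 50 uM.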
# [2] = biological target: human Peroxisome Proliferator-activated Receptor alpha (PPARa), PPARA (gene 5465) (UniProt Q07869); experiment: NVS_NR_hPPARa: NovaScreen (NVS) Nuclear Receptor Binding Assay for human Peroxisome Proliferator-activated Receptor alpha (PPARa) (AID 2283359);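 also: activity means loss of TR-FRET signal versus DMSO baseline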
# human Peroxisome Proliferator-activated Receptor alpha (PPARa), PPARA (gene 5465), sequence (Q07869 whole entry, looked up): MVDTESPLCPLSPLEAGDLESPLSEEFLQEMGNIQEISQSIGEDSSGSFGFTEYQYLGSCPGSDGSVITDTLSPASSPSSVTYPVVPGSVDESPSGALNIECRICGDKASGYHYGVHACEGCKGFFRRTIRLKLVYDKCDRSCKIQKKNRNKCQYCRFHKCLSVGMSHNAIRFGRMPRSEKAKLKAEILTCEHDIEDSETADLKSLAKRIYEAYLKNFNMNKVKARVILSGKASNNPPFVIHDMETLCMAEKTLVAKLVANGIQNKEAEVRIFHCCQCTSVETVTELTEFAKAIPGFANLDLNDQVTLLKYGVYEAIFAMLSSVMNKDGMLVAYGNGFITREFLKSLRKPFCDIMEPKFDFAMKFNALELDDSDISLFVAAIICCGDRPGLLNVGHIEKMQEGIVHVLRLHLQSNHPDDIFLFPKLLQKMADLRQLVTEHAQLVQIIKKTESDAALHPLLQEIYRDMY
# Summary of the method: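 Chemicals were first screened in duplicate at 25 uM, and active ones were retested across concentration series. Binding was monitored by TR-FRET one hour after dosing, with decreased signal against DMSO counted as activity.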
# [3] = biological target: Retinoic acid receptor alpha (Homo sapiens) (UniProt P10276); experiment: NVS_NR_hRARa_Agonist: NovaScreen (NVS) Nuclear Receptor Binding Assay for human Retinoic Acid Alpha Receptor Agonism (RAR) (AID 2283361)
# Retinoic acid receptor alpha (Homo sapiens), sequence (P10276 whole entry, looked up): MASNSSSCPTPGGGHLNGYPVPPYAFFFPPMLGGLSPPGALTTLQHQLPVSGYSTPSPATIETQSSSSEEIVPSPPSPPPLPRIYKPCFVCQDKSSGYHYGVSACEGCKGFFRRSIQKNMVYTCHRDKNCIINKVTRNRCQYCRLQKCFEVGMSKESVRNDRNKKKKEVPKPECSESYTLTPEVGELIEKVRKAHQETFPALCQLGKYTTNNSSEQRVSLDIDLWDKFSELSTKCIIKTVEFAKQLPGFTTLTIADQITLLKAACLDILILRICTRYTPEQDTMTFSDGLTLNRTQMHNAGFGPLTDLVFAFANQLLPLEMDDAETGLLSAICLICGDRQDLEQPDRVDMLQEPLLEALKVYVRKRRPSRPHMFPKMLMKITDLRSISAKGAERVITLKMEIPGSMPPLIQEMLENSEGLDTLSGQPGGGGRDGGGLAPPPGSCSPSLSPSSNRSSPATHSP
# Summary of the method: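 Readout is time-resolved fluorescence resonance energy transfer after a 2 h exposure of cell-free extracted receptor protein. Initial testing used 25 uM in duplicate, with concentration-response follow-up for active chemicals.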
# [4] = biological target: Peroxisome proliferator-activated receptor gamma (Homo sapiens) (UniProt P37231); experiment: OT_PPARg_PPARgSRC1_0480: Odyssey Thera (OT) 8-hour Protein-Complementation Assay for Peroxisome Proliferator-activated Receptor Gamma / SRC-1 Co-activator (AID 2283387);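 also: nuclear to cytoplasmic split Venus YFP fluorescence ratio reporting PPARg SRC-1 interaction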
# Peroxisome proliferator-activated receptor gamma (Homo sapiens), sequence (P37231 whole entry, looked up, the tested form may be a part): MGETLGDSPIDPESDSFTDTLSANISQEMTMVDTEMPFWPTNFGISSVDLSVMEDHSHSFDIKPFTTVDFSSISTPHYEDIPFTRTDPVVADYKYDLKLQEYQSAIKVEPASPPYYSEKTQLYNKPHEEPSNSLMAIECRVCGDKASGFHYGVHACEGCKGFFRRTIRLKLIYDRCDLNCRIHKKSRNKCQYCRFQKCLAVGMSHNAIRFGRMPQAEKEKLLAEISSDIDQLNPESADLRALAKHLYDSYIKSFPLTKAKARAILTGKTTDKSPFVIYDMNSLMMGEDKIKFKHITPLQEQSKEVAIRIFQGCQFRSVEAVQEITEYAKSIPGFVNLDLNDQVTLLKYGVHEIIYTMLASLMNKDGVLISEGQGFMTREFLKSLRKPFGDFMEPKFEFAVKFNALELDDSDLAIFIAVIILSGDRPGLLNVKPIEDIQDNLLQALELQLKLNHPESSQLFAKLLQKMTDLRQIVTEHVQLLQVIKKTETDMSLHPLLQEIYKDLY
# Summary of the method: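 Protein-fragment complementation in HEK293T: Venus YFP halves (residues 1-158, 159-239, mutated to IFP1/IFP2) fused to PPARg/SRC-1. 8 h exposure; N/C ratio at 488 nm; DMSO negative control.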
# [5] = biological target: Peroxisome proliferator-activated receptor gamma (Homo sapiens) (UniProt P37231); experiment: OT_PPARg_PPARgSRC1_1440: Odyssey Thera (OT) 24-hour Protein-Complementation Assay for Peroxisome Proliferator-activated Receptor Gamma/ SRC-1 Co-activator (AID 2283388);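 also: nuclear to cytoplasmic ratio of reconstituted Venus YFP fluorescence in fixed imaged cells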
# Summary of the method: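 Protein-fragment complementation between PPARg and coactivator SRC-1 was measured by fluorescence imaging in transiently transfected HEK293T cells after 24 h treatment. Signal was quantified as N/C ratio in the 488 nm channel, with DMSO as negative control.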
# [6] = CEETOX_H295R_11DCORT: CeeTox H295R High-throughput Steroidogenesis Assay for 11-Deoxycortisol (11DCORT) (AID 2283432; active = hit-call score of the fitted dose curve at least 0.9, where 1 is the maximum; inactive = score below 0.9); conditions: actives raise or lower the signal
# Summary of the method: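 Adrenal carcinoma line H295R, run per OECD 456 with minor changes, was forskolin-stimulated (10 uM, 48 h) before a 48 h chemical exposure at 0.1% DMSO. Secreted 11-deoxycortisol was quantified by HPLC-MS/MS.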
# [7] = CEETOX_H295R_OHPREG: CeeTox H295R High-throughput Steroidogenesis Assay for OH-Pregnenolone (OHPREG) (AID 2283434; active = hit-call score of the fitted dose curve at least 0.9, where 1 is the maximum; inactive = score below 0.9); conditions: actives raise or lower the signal
# Summary of the method: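 Hormone levels in spent medium were measured by tandem mass spectrometry following liquid-liquid extraction. Cells (H295R) had been forskolin-stimulated (10 uM, 48 h) before a 48 h chemical exposure at 0.1% DMSO, with activity fitted in both directions against DMSO.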
# [8] = CEETOX_H295R_OHPROG: CeeTox H295R High-throughput Steroidogenesis Assay for OH-Progesterone (OHPROG) (AID 2283435; active = hit-call score of the fitted dose curve at least 0.9, where 1 is the maximum; inactive = score below 0.9); conditions: actives raise or lower the signal
# Summary of the method: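 H295R human adrenal cells were prestimulated 48 h with 10 uM forskolin, then exposed 48 h to test chemical (0.1% DMSO final). 17alpha-hydroxyprogesterone in medium was measured by HPLC-MS/MS after MTBE extraction; bidirectional fitting vs DMSO.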
# [9] = CEETOX_H295R_CORTIC: CeeTox H295R High-throughput Steroidogenesis Assay for Corticosterone (CORTIC) (AID 2283437; active = hit-call score of the fitted dose curve at least 0.9, where 1 is the maximum; inactive = score below 0.9;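 also: corticosterone secreted into medium quantified by mass spectrometry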); conditions: actives raise or lower the signal
# Summary of the method: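 Corticosterone secreted into medium is measured by reverse-phase HPLC with tandem MS following liquid-liquid extraction. Cells are forskolin-stimulated (10 uM, 48 h) before 48 h test exposure; activity fitted in both directions against DMSO.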
# [10] = CEETOX_H295R_CORTISOL: CeeTox H295R High-throughput Steroidogenesis Assay for Cortisol (AID 2283438; active = hit-call score of the fitted dose curve at least 0.9, where 1 is the maximum; inactive = score below 0.9;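 also: cortisol secreted into medium quantified by LC-MS/MS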); conditions: actives raise or lower the signal
# Summary of the method: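 H295R human adrenal cells were prestimulated 48 h with 10 uM forskolin, then exposed 48 h to test chemical (0.1% DMSO final). Medium cortisol was quantified by HPLC-MS/MS after MTBE extraction; bidirectional fitting relative to DMSO baseline.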
# [11] = CEETOX_H295R_DOC: CeeTox H295R High-throughput Steroidogenesis Assay for DOC (AID 2283439; active = hit-call score of the fitted dose curve at least 0.9, where 1 is the maximum; inactive = score below 0.9); conditions: actives raise or lower the signal
# Summary of the method: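 H295R adrenal cells prestimulated 48 h with 10 uM forskolin, then exposed 48 h to test chemical (0.1% DMSO final). Medium 11-deoxycorticosterone extracted with MTBE, quantified by HPLC-MS/MS; bidirectional fit versus DMSO baseline; MTT viability in same wells.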
# [12] = CEETOX_H295R_PROG: CeeTox H295R High-throughput Steroidogenesis Assay for Progesterone (PROG) (AID 2283442; active = hit-call score of the fitted dose curve at least 0.9, where 1 is the maximum; inactive = score below 0.9); conditions: actives raise or lower the signal
# Summary of the method: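 Steps: seed H295R cells and let them adhere overnight; prime 48 h with 10 uM forskolin; dose with compound in DMSO at 0.1% final for 48 h; extract medium steroids with MTBE; measure progesterone by LC-MS/MS. MTT viability was run in the same wells.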
# [13] = CEETOX_H295R_MTT_cell_viability: Viability Assessment in the CeeTox HT-H295R MTT Assay (AID 2283718; active = hit-call score of the fitted dose curve at least 0.9, where 1 is the maximum; inactive = score below 0.9)
# Summary of the method: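 MTT reduction (0.5 mg/ml, 4 h at 37 C; absorbance at 570 and 650 nm) gave viability as background-corrected percent change versus controls. H295R cells had 48 h forskolin (10 uM) prestimulation, then 48 h chemical exposure at 0.1% DMSO.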
# [14] = ATG_M_06_XSP2: Attagene TRANS-FACTORIAL Multi-Species (XSP2) HepG2 Assay for M06 Transcription Factor (Internal Marker) (AID 2283811);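 also: internal background marker reporter mRNA measured by RT-PCR and capillary electrophoresis; hits are increases in signal above the DMSO baseline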
# Summary of the method: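 HepG2, multiplexed reporter transfection; 24 h dosing; AR stimulated with 3 nM 6-alpha-fluorotestosterone + 1.5 nM norgestrel; RNA → RT-PCR → 6-FAM primer extension → HpaI → CE. Positive direction vs DMSO.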
# [15] = system: turtle Estrogen Receptor (ERa), gene 101933533; experiment: ATG_trERa_XSP2: Attagene TRANS-FACTORIAL Multi-Species (XSP2) HepG2 Assay for turtle Estrogen Receptor (ERa) (AID 2283812);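 also: human HepG2 liver cells transiently expressing turtle ERa-Gal4 chimeric receptor; actives raise reporter signal above DMSO so AC50 reflects agonist activity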
# Summary of the method: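 HepG2 cells transiently transfected with GAL4-UAS reporter units expressing turtle ERa-Gal4 chimera. Reporter mRNA measured after 24 h dosing by RT-PCR, fluorescent labelling and capillary electrophoresis; gain of signal fitted versus DMSO.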
# [16] = biological target: Estrogen receptor beta (Homo sapiens) (UniProt Q92731); experiment: ATG_hERb_XSP2: Attagene TRANS-FACTORIAL Multi-Species (XSP2) HepG2 Assay for human Estrogen Receptor (ERb) (AID 2283813);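 also: actives raise reporter mRNA above DMSO so AC50 reflects agonist induction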
# Estrogen receptor beta (Homo sapiens), sequence (Q92731 whole entry, looked up, the tested form may be a part): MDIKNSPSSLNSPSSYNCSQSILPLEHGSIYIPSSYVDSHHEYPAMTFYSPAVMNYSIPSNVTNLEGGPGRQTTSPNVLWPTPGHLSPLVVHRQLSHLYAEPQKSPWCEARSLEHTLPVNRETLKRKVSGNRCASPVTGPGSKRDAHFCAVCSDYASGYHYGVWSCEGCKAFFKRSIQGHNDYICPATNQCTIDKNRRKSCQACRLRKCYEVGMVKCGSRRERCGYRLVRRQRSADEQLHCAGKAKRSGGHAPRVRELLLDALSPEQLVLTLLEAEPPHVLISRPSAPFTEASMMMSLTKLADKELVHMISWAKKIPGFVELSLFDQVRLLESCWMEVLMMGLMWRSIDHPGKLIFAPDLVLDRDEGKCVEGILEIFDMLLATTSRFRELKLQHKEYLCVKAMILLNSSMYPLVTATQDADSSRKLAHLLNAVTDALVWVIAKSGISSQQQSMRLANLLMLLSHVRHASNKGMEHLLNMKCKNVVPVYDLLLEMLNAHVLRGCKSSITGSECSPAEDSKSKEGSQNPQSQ
# Summary of the method: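 HepG2 cells transiently transfected with GAL4-UAS reporter units and chimeric human ERb-Gal4, 24 h exposure. Reporter mRNA quantified by RT-PCR with FAM labelling, HpaI digestion and capillary electrophoresis; gain of signal versus DMSO.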
# [17] = biological target: GAL4 Transcription Factor (Internal Marker), GAL4 (gene 855828) (UniProt P04386); experiment: ATG_GAL4_XSP2: Attagene TRANS-FACTORIAL Multi-Species (XSP2) HepG2 Assay for GAL4 Transcription Factor (Internal Marker) (AID 2283814);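 also: GAL4 reporter mRNA background control in MRTU transfected cells not a receptor target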
# GAL4 Transcription Factor (Internal Marker), GAL4 (gene 855828), sequence (P04386 whole entry, looked up, the tested form may be a part): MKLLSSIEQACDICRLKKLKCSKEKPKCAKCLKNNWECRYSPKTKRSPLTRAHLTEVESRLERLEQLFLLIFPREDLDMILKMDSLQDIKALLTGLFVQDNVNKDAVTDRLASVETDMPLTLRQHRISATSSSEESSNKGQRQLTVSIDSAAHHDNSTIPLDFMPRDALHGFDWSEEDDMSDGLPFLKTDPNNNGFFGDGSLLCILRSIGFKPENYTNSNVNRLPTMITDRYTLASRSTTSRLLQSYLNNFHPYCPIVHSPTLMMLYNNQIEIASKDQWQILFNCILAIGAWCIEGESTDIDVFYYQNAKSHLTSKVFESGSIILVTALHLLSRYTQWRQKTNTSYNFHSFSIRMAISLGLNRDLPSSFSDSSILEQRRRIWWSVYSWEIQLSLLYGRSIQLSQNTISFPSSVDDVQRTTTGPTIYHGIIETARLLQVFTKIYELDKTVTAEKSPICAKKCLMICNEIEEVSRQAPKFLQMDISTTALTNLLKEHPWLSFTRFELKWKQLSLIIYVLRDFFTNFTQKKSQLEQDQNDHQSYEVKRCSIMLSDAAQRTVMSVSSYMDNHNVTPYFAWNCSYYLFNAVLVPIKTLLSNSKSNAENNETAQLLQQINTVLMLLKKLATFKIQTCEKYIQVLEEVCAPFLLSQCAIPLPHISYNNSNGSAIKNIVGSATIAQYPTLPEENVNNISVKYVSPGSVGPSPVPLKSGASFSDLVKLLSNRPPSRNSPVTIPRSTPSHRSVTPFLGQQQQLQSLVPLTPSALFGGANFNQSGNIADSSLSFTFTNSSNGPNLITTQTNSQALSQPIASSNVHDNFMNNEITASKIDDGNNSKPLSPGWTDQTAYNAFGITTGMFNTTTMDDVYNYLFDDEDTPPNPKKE
# Summary of the method: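 HepG2 cells transiently transfected with GAL4-UAS reporter units, stimulated with 3 nM 6-alpha-fluorotestosterone plus 1.5 nM norgestrel, dosed 24 h. Reporter mRNA by RT-PCR/capillary electrophoresis; gain-of-signal fit versus DMSO, background control.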
# [18] = biological target: zebrafish Estrogen Receptor (ER1), esr1 (gene 259252) (UniProt P57717); experiment: ATG_zfER1_XSP2: Attagene TRANS-FACTORIAL Multi-Species (XSP2) HepG2 Assay for zebrafish Estrogen Receptor (ER1) (AID 2283816)
# zebrafish Estrogen Receptor (ER1), esr1 (gene 259252), sequence (P57717 whole entry, looked up, the tested form may be a part): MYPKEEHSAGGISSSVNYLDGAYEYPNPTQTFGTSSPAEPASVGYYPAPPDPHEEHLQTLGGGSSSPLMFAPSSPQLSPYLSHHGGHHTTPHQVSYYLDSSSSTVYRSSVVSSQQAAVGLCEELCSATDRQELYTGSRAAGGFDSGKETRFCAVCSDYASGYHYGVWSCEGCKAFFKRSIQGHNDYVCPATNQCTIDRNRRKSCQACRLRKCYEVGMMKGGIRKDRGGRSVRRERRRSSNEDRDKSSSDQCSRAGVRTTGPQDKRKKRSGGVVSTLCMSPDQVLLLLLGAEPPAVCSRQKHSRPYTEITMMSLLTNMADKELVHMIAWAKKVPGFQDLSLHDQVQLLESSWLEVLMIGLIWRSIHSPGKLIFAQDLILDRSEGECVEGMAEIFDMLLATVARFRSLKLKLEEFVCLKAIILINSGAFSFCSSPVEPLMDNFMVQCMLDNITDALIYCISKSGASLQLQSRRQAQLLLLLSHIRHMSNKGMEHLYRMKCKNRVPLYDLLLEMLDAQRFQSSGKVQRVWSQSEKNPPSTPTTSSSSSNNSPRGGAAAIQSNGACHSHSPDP
# Summary of the method: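 HepG2 cells transiently transfected with a GAL4-UAS reporter and a chimeric zebrafish ER1-Gal4 construct, dosed 24 h. Reporter mRNA quantified by RT-PCR, labelling, HpaI digestion and capillary electrophoresis, relative to DMSO.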
# [19] = biological target: chicken Estrogen Receptor (ERa), ESR1 (gene 396099) (UniProt P06212); experiment: ATG_chERa_XSP2: Attagene TRANS-FACTORIAL Multi-Species (XSP2) HepG2 Assay for chicken Estrogen Receptor (ERa) (AID 2283817);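 also: actives raise reporter signal above DMSO so AC50 reflects ER activation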
# chicken Estrogen Receptor (ERa), ESR1 (gene 396099), sequence (P06212 whole entry, looked up, the tested form may be a part): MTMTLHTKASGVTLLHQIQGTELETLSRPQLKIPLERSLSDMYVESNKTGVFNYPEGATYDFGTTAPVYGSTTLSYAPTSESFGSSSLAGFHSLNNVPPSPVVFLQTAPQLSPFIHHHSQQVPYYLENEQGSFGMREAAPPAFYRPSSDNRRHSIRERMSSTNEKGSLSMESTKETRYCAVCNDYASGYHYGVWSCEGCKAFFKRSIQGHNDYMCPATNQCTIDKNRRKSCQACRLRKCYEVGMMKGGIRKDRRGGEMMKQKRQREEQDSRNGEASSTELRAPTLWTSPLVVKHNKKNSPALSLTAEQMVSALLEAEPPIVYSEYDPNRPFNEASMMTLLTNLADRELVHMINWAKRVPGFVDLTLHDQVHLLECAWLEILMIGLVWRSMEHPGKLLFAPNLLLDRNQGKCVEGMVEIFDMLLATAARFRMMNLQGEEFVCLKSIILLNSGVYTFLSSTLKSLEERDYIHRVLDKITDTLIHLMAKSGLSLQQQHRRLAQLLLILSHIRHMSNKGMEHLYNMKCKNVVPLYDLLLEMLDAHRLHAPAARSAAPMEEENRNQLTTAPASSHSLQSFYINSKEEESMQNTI
# Summary of the method: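 Transient MRTU transfection of HepG2 → 24 h chemical dosing → TriZol RNA, oligo(dT) RT → PCR, 6-FAM primer extension, HpaI digest → CE quantitation of chicken ERa-Gal4-driven reporter mRNA. Positive direction vs DMSO.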
# [20] = system: zebrafish Estrogen Receptor (ER2a), gene 317734; experiment: ATG_zfER2a_XSP2: Attagene TRANS-FACTORIAL Multi-Species (XSP2) HepG2 Assay for zebrafish Estrogen Receptor (ER2a) (AID 2283818);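 also: hits raise reporter mRNA so AC50 reflects activation of zebrafish ER2a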
# Summary of the method: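 HepG2 cells transiently transfected with GAL4-UAS reporter units and chimeric zebrafish ER2a-Gal4, exposed 24 h; medium contains 3 nM 6-alpha-fluorotestosterone and 1.5 nM norgestrel. Reporter mRNA quantified by RT-PCR, HpaI digestion, capillary electrophoresis; gain versus DMSO.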
smiles,measurement,setting,value
Cc1cc(O)cc(C)c1Cl,outcome,[1],inactive
same,outcome,[2],inactive
same,outcome,[3],inactive
same,outcome,[4],inactive
same,outcome,[5],inactive
same,outcome,[6],inactive
same,outcome,[7],inactive
same,AC50,[8],13.8 µM (active)
same,outcome,[9],inactive
same,outcome,[10],inactive
same,outcome,[11],inactive
same,outcome,[12],inactive
same,outcome,[13],inactive
same,outcome,[14],inactive
same,AC50,[15],45.8 µM (active) and 16.2 µM (active)
same,AC50,[16],7.77 µM (active) and 7.9 µM (active)
same,outcome,[17],inactive
same,AC50,[18],76 µM (active) and 29.7 µM (active)
same,AC50,[19],24.2 µM (active) and 31.7 µM (active)
same,AC50,[20],100 µM (active) and 23.8 µM (active)
